Assay outcomes: PubChem BioAssay, National Center for Advancing Translational Sciences (NCATS)
Most compounds without a hit are left out; they make up all but 1.8% or so of the library.
PI4K2A block = qHTS for small molecular inhibitors of PI4K2A; 420,000 compounds, 0.13% hits; AID 1346378, 2018; purified PI4K2A, ADP-Glo luminescence, 1 h; hits give low values; activity change, negative = inhibition, % at 76.9 µM; Phosphatidylinositol 4-kinase type 2-alpha (Homo sapiens), Q9BTU6; in the data active = activity change below about -50%; inconclusive = mostly about -30% to -49%;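 also: -100% = wells without enzyme as full effect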
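In this quantitative HTS, ADP production by PI4K2A was quantified luminescently after 1 h at ambient temperature; 100 microM adenosine served as plate-quality control.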
PI5P4Ka inh = qHTS for Inhibitors of phosphatidylinositol 5-phosphate 4-kinase (PI5P4K); 330,000 compounds, 1.2% hits; PI5P4Kalpha enzyme, ADP-Glo luminescence, 60 min; hits give low values; AID 652105, 2013; max response, %; active = max response of -50% or lower; inconclusive = between -30% and -50%; inactive = -30% or higher; also: value at the top dose of about 77 µM
Target sequence (P48426 whole entry, looked up): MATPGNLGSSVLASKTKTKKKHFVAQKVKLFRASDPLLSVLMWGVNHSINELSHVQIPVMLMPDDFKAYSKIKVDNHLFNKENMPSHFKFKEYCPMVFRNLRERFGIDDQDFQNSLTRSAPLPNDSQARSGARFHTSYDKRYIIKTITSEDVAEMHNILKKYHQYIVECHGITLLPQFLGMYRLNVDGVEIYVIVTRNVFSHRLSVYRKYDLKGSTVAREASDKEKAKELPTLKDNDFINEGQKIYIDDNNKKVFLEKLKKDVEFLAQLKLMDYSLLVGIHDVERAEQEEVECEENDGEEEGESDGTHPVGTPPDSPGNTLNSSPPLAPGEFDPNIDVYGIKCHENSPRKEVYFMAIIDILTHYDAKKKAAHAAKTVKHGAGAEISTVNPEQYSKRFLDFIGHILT
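Human PI5P4Kalpha with substrate in 0.038 M HEPES pH 7.4, 0.28 mM EGTA, 0.1% CHAPS, 5% DMSO; reaction started with 5 microM ATP (final), 60 min at room temperature. ADP formed read by ADP-Glo luminescence.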
pAkt inh = HTS Assay for Inhibitors of Akt Phophorylation: Primary Screen | Neuro2A IGF-stimulated pAkt S473 HTRF, 20 min; hits give low values | activity change, % for hits at 50 µM | 360,000 compounds, 0.32% hits; in the data active = activity change below about -80%; inconclusive = mostly about -51% to -80%
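Neuro2A cells in DMEM with 0.5% FBS, overnight at 37 deg C, given compound at single 50 µM final, then IGF (6 nM final) for 20 min at 37 deg C. Lysed; phospho-Akt Ser473 by HTRF after 24 h, 665/615 ratio.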
Six1-Eya2 inh = qHTS Assay for Inhibitors of the Six1/Eya2 Interaction; Homeobox protein SIX1 (Homo sapiens) + Protein phosphatase EYA2 (Homo sapiens), …; AlphaScreen GST-Six1/His-Eya2 binding, biochemical; hits give low values; activity change, % (no concentration beside the values); 360,000 compounds, 0.56% hits; AID 651725, 2012
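Homogeneous AlphaScreen proximity assay pairing GST-Six1 with His-tagged Eya2 (added as 5X mix: 250 nM and 500 nM) in 50 mM Tris pH 8.0, 300 mM NaCl, 1 mM TCEP. Glutathione donor and nickel acceptor beads; 1 h, 37 °C, dark.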
CtBP-E1A blk = qHTS Assay for Inhibitors of the CtBP/E1A Interaction; AlphaScreen GST-E1A/His-CtBP binding, 1536-well; hits give low values; activity change, % (test concentration not listed); 340,000 compounds, 0.49% hits; AID 651724, 2012
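Steps: dispense buffer (Tris pH 8.0, NaCl 300 mM, TCEP 1 mM, BSA, Tween 20); add 5X protein mix (GST-E1A, His-CtBP, 125 nM each); pin 23 nL compound; 2 h at 37 °C, dark; add 5X beads (50 ug/mL); 1 h; read.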
ADP-Glo interf = qHTS for Inhibitors of PI5P4K: ADP-Glo counter assay; shares compounds with PI5P4Ka inh; ADP-Glo detection counter-screen, luciferase luminescence, no enzyme; Potency, µM (highest dose often 76.9 µM), for inactives: at the highest dose activity change, negative = inhibition, usual class: inhibitors; 1,100 tested, under 10 active; AID 743285, 2014; active = well fitted curve in the direction sought with a large enough effect; inconclusive = small, poorly fitted or top-dose-only effect, or another doubt; inactive = no such curve, though single readings can be large or run the other way
Active calls of the source: *. Rule as the data show it, unless noted: active = activity change below about -65%; inconclusive = mostly about -30% to -63%; inactive = weaker than that. Unless noted, % is scaled to controls: 0 for no effect and ±100 for the full control effect.

Results for Cc1nc2ccc(NC3=NCCCCC3)cc2s1 ?
PI4K2A block: -2.2; PI5P4Ka inh: -54.6*; pAkt inh: inactive; Six1-Eya2 inh: 6.8; CtBP-E1A blk: 5.0; ADP-Glo interf: -9.8%

What do the screens show for `O=C(O)/C=C/C(=O)Nc1cccc2cccnc12`?
PI4K2A block: -3.9; PI5P4Ka inh: -2.8; pAkt inh: inactive; Six1-Eya2 inh: 0.2

Results for NC1=C(Br)C(=O)c2ccccc2C1=O ?
PI4K2A block: -18.1; PI5P4Ka inh: -5.2; pAkt inh: inactive; Six1-Eya2 inh: -22.8; CtBP-E1A blk: inconclusive

Results for Cc1c(C(=O)N2CCN(C(=O)c3ccccc3)CC2)oc2ccc(F)cc12 ?
PI4K2A block: -6.9; PI5P4Ka inh: -53.5*; pAkt inh: inactive; Six1-Eya2 inh: -1.4; CtBP-E1A blk: -0.6; ADP-Glo interf: 2.6%

Results for O=C(NC1CC1)c1ccc(NC(=O)C2CCC2)cc1 ?
PI4K2A block: -2.5; PI5P4Ka inh: -51.3*; pAkt inh: inactive; Six1-Eya2 inh: -0.7; CtBP-E1A blk: 4.8; ADP-Glo interf: -4.5%

How did COCCn1nnnc1C(c1cc2cc(OC)c(OC)cc2[nH]c1=O)N1CCN(c2ccc(O)cc2)CC1 (stereo unspecified) do in these assays?
PI4K2A block: -12.7; PI5P4Ka inh: -54.2*; pAkt inh: inactive; Six1-Eya2 inh: -18.0; CtBP-E1A blk: -9.0; ADP-Glo interf: -4.0%

What do the screens show for `COc1ccc2c(=O)c3ccccc3oc2c1`?
PI4K2A block: 0.7; PI5P4Ka inh: 7.7; pAkt inh: inactive; Six1-Eya2 inh: 0.0; CtBP-E1A blk: 7.8

What do the screens show for `Cc1cc(-c2ccccc2)nnc1NCCN1CCOCC1`?
PI4K2A block: -5.4; PI5P4Ka inh: -19.7; pAkt inh: inactive; Six1-Eya2 inh: -2.4; CtBP-E1A blk: -3.1

How did Oc1ccccc1Nc1nc2ccccc2n2nnnc12 do in these assays?
PI4K2A block: 1.8

How did Clc1ccc2nc(-c3ccco3)c(Cc3ccsc3)n2c1 do in these assays?
PI4K2A block: -29.0; PI5P4Ka inh: -66.2*; pAkt inh: inactive; Six1-Eya2 inh: -21.0; CtBP-E1A blk: -9.7; ADP-Glo interf: -2.0%

What do the screens show for `COc1n[nH]c(C(=O)Nc2nc3ccccc3s2)c1[N+](=O)[O-]`?
PI4K2A block: -1.1; PI5P4Ka inh: -53.8*; pAkt inh: inactive; Six1-Eya2 inh: -9.4; CtBP-E1A blk: -4.8; ADP-Glo interf: 1.9%

Results for CC1(C)Cc2cccc(OCC(=O)NCCOc3ccccc3)c2O1 ?
PI4K2A block: -1.5; PI5P4Ka inh: -50.7*; pAkt inh: inactive; Six1-Eya2 inh: 9.8; CtBP-E1A blk: 7.4; ADP-Glo interf: -7.9%

Results for Cc1cccc(NC(=O)CNC(=O)c2sc3ccccc3c2Cl)n1 ?
PI4K2A block: -0.1; PI5P4Ka inh: -51.2*; pAkt inh: inactive; Six1-Eya2 inh: -0.4; CtBP-E1A blk: -9.7; ADP-Glo interf: -8.4%

What do the screens show for `COc1ccc2ncccc2c1Cc1c(OC)ccc2ncccc12`?
PI4K2A block: -7.8; PI5P4Ka inh: 1.7; pAkt inh: inactive; Six1-Eya2 inh: -11.1; CtBP-E1A blk: -6.3

Results for COCCN(C(=O)COC(=O)c1cc2c(s1)CCC2)c1c(N)n(Cc2ccccc2)c(=O)[nH]c1=O ?
PI4K2A block: inconclusive; PI5P4Ka inh: -86.7*; pAkt inh: inactive; Six1-Eya2 inh: inconclusive; CtBP-E1A blk: -14.0; ADP-Glo interf: -0.5%

What do the screens show for `O=C(NCCCCc1ccccc1)c1cccc(NC(=O)C2CC2)c1`?
PI4K2A block: -5.3; PI5P4Ka inh: -53.3*; pAkt inh: inactive; Six1-Eya2 inh: -1.7; CtBP-E1A blk: 2.9; ADP-Glo interf: -1.2%

Results for Cc1ccc(CC(=O)Nc2ccc(F)c([N+](=O)[O-])c2)cc1C ?
PI4K2A block: -1.0; PI5P4Ka inh: 1.8; pAkt inh: inactive; Six1-Eya2 inh: 3.0

Results for COc1cc(Br)cc(CNc2ccc(F)c([N+](=O)[O-])c2)c1O ?
PI4K2A block: -2.0; PI5P4Ka inh: -28.2; pAkt inh: inactive; Six1-Eya2 inh: -11.7; CtBP-E1A blk: -4.9; ADP-Glo interf: 0.4%

What do the screens show for `O=C(NCCc1ccccc1F)C1CC(O)CN1C(=O)Nc1ccccc1` (stereo unspecified)?
PI4K2A block: -1.2; PI5P4Ka inh: -1.5; pAkt inh: inactive; Six1-Eya2 inh: 9.0; CtBP-E1A blk: 1.7

What do the screens show for `NC(=S)Nc1cccc2cccnc12`?
PI4K2A block: 1.6; PI5P4Ka inh: 2.2; pAkt inh: inactive; Six1-Eya2 inh: 3.6; CtBP-E1A blk: 0.0

Results for CNC(=S)N(Cc1cccs1)Cc1cc2cc(OC)ccc2[nH]c1=O ?
PI4K2A block: -4.8; PI5P4Ka inh: -50.8*; pAkt inh: inactive; Six1-Eya2 inh: 1.8; CtBP-E1A blk: -10.4; ADP-Glo interf: 1.4%

How did O=C(CCN1CCc2ccccc2C(c2ccccc2)C1)c1ccc2c(c1)OCCO2 (stereo unspecified) do in these assays?
PI4K2A block: 12.2; PI5P4Ka inh: -54.5*; pAkt inh: inactive; Six1-Eya2 inh: -19.9; CtBP-E1A blk: -14.9; ADP-Glo interf: -10.6%

How did COc1ccccc1CNS(=O)(=O)c1cc(C)ccc1OC do in these assays?
PI4K2A block: -0.4; PI5P4Ka inh: 2.7; pAkt inh: inactive; Six1-Eya2 inh: 1.2; CtBP-E1A blk: 0.7

What do the screens show for `Oc1ccc(Br)cc1CN1CCCCCCC1`?
PI4K2A block: 6.7; pAkt inh: inactive; Six1-Eya2 inh: 9.0; CtBP-E1A blk: 14.3

How did NC(=O)c1ccsc1NC(=O)c1ccc([N+](=O)[O-])o1 do in these assays?
PI4K2A block: 4.8; PI5P4Ka inh: -52.1*; pAkt inh: inactive; Six1-Eya2 inh: 8.9; CtBP-E1A blk: 1.2; ADP-Glo interf: -15.3%

What do the screens show for `COc1ccccc1N1CCN(C(=O)c2[nH]c(C(F)(F)F)nc2-c2ccccc2)CC1`?
PI4K2A block: -0.5; PI5P4Ka inh: -2.4; pAkt inh: inactive; Six1-Eya2 inh: -9.6; CtBP-E1A blk: -8.9
